PubChem BioAssay AID540276 (National Center for Advancing Translational Sciences (NCATS), 2011)
Where “and” joins values, the source holds several entries; their conditions need not be identical. Equal values may be shown once. In all, about 300,000 compounds went through this assay and about 5,400 (1.8%) were called active. Entries that show only a call come without a potency. About 28% were inconclusive and are not listed. The call rests on the fitted dose curve; tested in HEK293 cells. The full list was thinned out, with actives kept by preference.

test: qHTS for inhibitors of binding or entry into cells for Marburg Virus; details: Marburg virus pseudotyped entry inhibition, cell reporter; series mostly up to 37.8 µM
Potency means the concentration at half of the fitted maximal effect.

| Structure (SMILES) | Potency |
| --- | --- |
| Cc1cccc(N2C(=O)C[C@@H](N3CCN(Cc4ccc(Cl)cc4)CC3)C2=O)c1 | inactive |
| CC(C)CCNc1nc(N2CCCC2)c2c(c1C#N)CCN(C)C2 | 7.3 µM (active) |
| CC(Nc1ccc([N+](=O)[O-])cc1[N+](=O)[O-])c1ccccc1 (stereo not drawn) | inactive |
| Cc1ccc(NC(=O)C(C)OC(=O)C2CC3CCCC(C2)C3=O)cc1S(=O)(=O)N1CCOCC1 (stereo not drawn) | inactive |
| COc1ccc(S(=O)(=O)N2CCN(c3cnccn3)CC2)cc1 | inactive |
| COc1ccccc1CNC(=O)CSc1nc(=O)n(Cc2ccncc2)c2c1CCC2 | inactive |
| CC(C(=O)c1ccc(-c2ccccc2)cc1)[n+]1cccc(Br)c1 (stereo not drawn) | inactive |
| Cn1ncc2c(Nc3cccc4ccccc34)ncnc21 | inactive |
| CC(C)c1ccc(/C=C/C(=O)NCCCN2CCOCC2)cc1 | inactive |
| Cc1ccc(Nc2ccc(C(N)=O)cc2[N+](=O)[O-])cc1 | inactive |
| N[C@@H](Cc1ccccc1)C(=O)N1CCC(C(=O)NCC(=O)Nc2ccc(F)cc2)CC1 | inactive |
| CC1CN(C(=S)SCC(=O)c2ccccc2)CC(C)O1 (stereo not drawn) | inactive |
| COc1cc([C@H]2[C@@H]3C(=O)N(c4ccc(F)cc4)C(=O)[C@H]3ON2c2ccccc2)ccc1O | inactive |
| COC(=O)C1=C(C)NC(=S)NC1c1ccc(OCC(=O)N2CC(C)OC(C)C2)c(OC)c1 (stereo not drawn) | inactive |
| CC(=O)OC1CCC2C3CCC4=C(CC(F)C(=O)C4)C3CCC12C (stereo not drawn) | inactive |
| COc1ccc(CCNC(=O)C(=O)NCC2OCCN2S(=O)(=O)c2cccs2)cc1OC (stereo not drawn) | inactive |
| Cn1c(CCNS(=O)(=O)c2ccc(F)cc2)nnc1SCc1cccnc1 | inactive |
| Cc1ccc(CSCC(=O)N(C)CC(=O)Nc2cccc(F)c2)cc1 | inactive |
| O=C1CC(c2ccccc2)C(c2ccccc2)=NN1 (stereo not drawn) | inactive |
| COc1ccc(CCN(C)CCN2C(=O)c3ccccc3C2=O)cc1OC | inactive |
| O=C(/C=C/c1cn(-c2ccccc2)nc1-c1ccc2c(c1)OCCO2)NCCCN1CCOCC1 | 3.55 µM (active) |
| COc1ccc(OC)c(Cc2cnc3nc(N)nc(N)c3c2C)c1 | 0.112 µM (active) |
| Cc1cccc2nc(CSc3nc4[nH]ncc4c(=O)n3-c3cccc(Cl)c3)cc(=O)n12 | 7.31 µM (active) |

| Structure (SMILES) | Potency |
| --- | --- |
| CCC(=O)N(Cc1ccccc1)c1ccccn1 | inactive |
| Cc1ccc(CN2CCN(Cc3ccc4ncccc4c3)CC2CCO)cc1 (stereo not drawn) | inactive |
| Cc1ccc2c(c1)N(C(=O)CCC(=O)NCc1ccccc1F)CC(C)O2 (stereo not drawn) | inactive |
| C=C(C)C(=O)Nc1cccc(C(C)=O)c1 | inactive |
| Cc1ccc(C(=O)O)c(NC=O)c1OCc1ccccc1 | inactive |
| CC1CCCCC1NC(=O)c1cn(C)c2ccc(S(=O)(=O)N3CCOCC3)cc2c1=O (stereo not drawn) | inactive |
| Cc1ccc(Nc2cc(C)nc3c(C)ccc([N+](=O)[O-])c23)cc1 | 11.2 µM (active) |
| COc1ccc(C2(c3ccc(OC)cc3)NC(=O)N(CC(=O)Nc3cc(C)on3)C2=O)cc1 | inactive |
| CCOC(=O)CCP(=O)(O)C(O)(c1ccccc1)c1ccccc1 | inactive |
| CC(CC(=O)Nc1ccc(F)cc1F)S(=O)(=O)c1ccc2c(c1)NC(=O)CO2 (stereo not drawn) | inactive |
| CC(NC(=O)c1ccccc1)C(=O)OCC(=O)Nc1cccc(S(=O)(=O)N2CCCC2)c1 (stereo not drawn) | inactive |
| Fc1ccc(N2CCN(Cc3ccc4c(c3)OCO4)CC2)cc1 | inactive |
| CC(Oc1ccc(Br)cc1)C(=O)NCC(c1ccco1)N1CCCCC1 (stereo not drawn) | inactive |
| CN(C)c1ccc(CNC2C3CC4CC(C3)CC2C4)cc1 (stereo not drawn) | 14.6 µM (active) |
| CC(=O)N1CCOc2ccc(S(=O)(=O)N3CCC(C(=O)Nc4ccccc4F)CC3)cc21 | inactive |
| O=C(COC(=O)Cc1c[nH]c2ccccc12)NCCc1ccccc1 | inactive |
| OCC1(CCc2ccccc2)CCN(Cc2ccc3nsnc3c2)CC1 | inactive |
| CCC(=C/c1sc2ccc3ccccc3c2[n+]1C)/C=C1\Sc2ccc3ccccc3c2N1C | 3.55 µM (active) |
| CN1CCC[C@@H]1CCO[C@](C)(c1ccccc1)c1ccc(Cl)cc1 | 9.2 µM (active) |
| CC(C)Cc1nc(N2CCOCC2)c(C#N)c2c1CCC2 | inactive |
| O=C(COC(=O)c1ccccc1)Nc1ccc(Cl)cc1C(=O)c1ccccc1 | inactive |
| O=C(c1ccccc1Oc1ccccc1)N1CCN(c2ccc(F)cc2)CC1 | inactive |
| Clc1ccc(Nc2ncnc3c2nnn3Cc2ccccc2)cc1 | inactive |

| Structure (SMILES) | Potency |
| --- | --- |
| O=C1OC(Cc2ccccc2)C(c2ccccc2)C1=O (stereo not drawn) | inactive |
| C/C(Cl)=C\Cn1c(Nc2cccc(C)c2)nc2c1c(=O)n(C)c(=O)n2C | 11.6 µM (active) |
| Cc1ccc(S(=O)(=O)NC2CCCCCC2)cc1 | inactive |
| CN1CCN(C(=O)C(=O)c2cn(CC(=O)N3CCCC3)c3ccccc23)CC1 | inactive |
| OC(CNC1CCCCC1)c1ccccc1 (stereo not drawn) | inactive |
| Cc1cccc(NS(=O)(=O)c2ccc([N+](=O)[O-])cc2)n1 | inactive |
| CC(C)(C)c1ccc(C(=O)N2CCN(CCNC(=O)C(=O)Nc3ccc(F)cc3)CC2)cc1 | inactive |
| Cc1cccc(C(=O)N[C@H](C(=O)NCc2cccs2)C(C)C)c1 | inactive |
| C#CCOCCOCCOCCNc1nc(N2CCN(C(=O)Cn3cc(CCO)nn3)CC2)nc(N2CCN(C(=O)Cn3cc(CCCN=C(N)N)nn3)CC2)n1 | inactive |
| C=CCn1c(COc2cccc3cccnc23)nnc1SCC(=O)OC | inactive |
| O=[N+]([O-])c1cc2ccccc2nc1-c1ccccc1 | inactive |
| O=C(CN1CCN(c2ccccn2)CC1)Nc1ccc(Br)cc1 | inactive |
| CC1(C(=O)NNC(=S)NCC2CCCO2)CC1(Cl)Cl (stereo not drawn) | inactive |
| CNCC[C@H](Oc1ccc(C(F)(F)F)cc1)c1ccccc1 | 10.3 µM (active) and 7.08 µM (active) |
| Cc1ccc(-c2nn(-c3ccccc3)cc2/C=N/NC(=O)c2ccc3c(c2)OCO3)cc1 | inactive |
| Cc1oc2ccc(O)c(CN3CCCCC3)c2c1C(=O)Nc1cccc(C(F)(F)F)c1 | 10 µM (active) |
| COc1ccc(Cn2nnc3c(=O)[nH]c(C4CCN(C(=O)c5ccccc5Cl)CC4)nc32)cc1 | inactive |
| Cc1cccc(NC(=O)/C=C/c2ccc3c(c2)OCO3)n1 | 6.51 µM (active) |
| Cc1[nH]c(C)c(S(=O)(=O)N2CCC(C)CC2)c1C(=O)N1CCCC1 | inactive |
| O=C(c1ccc(NS(=O)(=O)c2ccc3[nH]c(=O)[nH]c3c2)cc1)N1CCCCC1 | inactive |
| CCOC(=O)c1cn(CC(=O)Nc2ccc(C(C)C)cc2)nn1 | inactive |
| O=C(Nc1c[nH]c(=O)[nH]c1=O)OCc1ccccc1 | inactive |
